For some of these results: Entries with a potency or affinity are not part of this list. Calls of active or inactive are those of the source. Unless noted, no rule for the calls is given here.
How the values were obtained:
[1] = antimalarial activity against Dd2 strain (AID 2302;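 active = growth inhibition above 50% at the single 2 µM test dose, taken to imply half-maximal potency below 2 µM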;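 also: 0% = DMSO untreated growth and 100% = chloroquine plus artemisinin killed control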); settings: P. falciparum Dd2 in RBCs, LDH growth readout, 72 h; at 2 µM; hits give high values
[2] = HepG2 cytotoxicity, primary screen, cytotoxicity control for P. falciparum antimalarial project, cell-based, ATP luminescence (AID 2303;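 active = inhibition above 50%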;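 also: 0% = DMSO wells and 100% = digitonin-killed cells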); settings: HepG2 viability, 24-48 h, at 10 µM, hits give high values
[3] = target: L-lactate dehydrogenase (Plasmodium falciparum (isolate CDC / Honduras)) (UniProt Q27743); assay: PfLDH activity inhibition – cell lysate, 3D7 strain, counter-screen for P. falciparum growth inhibition project (AID 2304);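 also: 0% = vehicle and 100% = reference inhibitor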; settings: P. falciparum 3D7 crude extract, LDH APAD/NBT absorbance; at 2 µM; hits give high values
L-lactate dehydrogenase (Plasmodium falciparum (isolate CDC / Honduras)), sequence (Q27743 whole entry, looked up): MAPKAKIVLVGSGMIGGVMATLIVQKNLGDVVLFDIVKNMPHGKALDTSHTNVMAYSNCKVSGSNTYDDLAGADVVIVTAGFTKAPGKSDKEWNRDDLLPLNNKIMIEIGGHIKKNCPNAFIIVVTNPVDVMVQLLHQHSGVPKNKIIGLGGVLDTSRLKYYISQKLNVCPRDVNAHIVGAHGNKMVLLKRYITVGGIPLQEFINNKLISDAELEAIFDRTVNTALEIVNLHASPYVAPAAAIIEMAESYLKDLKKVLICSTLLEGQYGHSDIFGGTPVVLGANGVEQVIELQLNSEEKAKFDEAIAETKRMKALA

[4] = inhibition of 3D7 malaria parasite growth – strain 3D7 (AID 2306);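 also: 0% = DMSO wells and 100% = chloroquine plus artemisinin control wells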; settings: P. falciparum 3D7 erythrocytic growth, LDH absorbance, 72 h; at 2 µM; hits give high values
[5] = target: Calcium-dependent protein kinase 1 (Plasmodium falciparum (isolate 3D7)) (UniProt P62344); assay: PfCDPK1 kinase inhibitors, biochemical, TCAMS library (AID 1159585; cut-off not given, nearly all actives have IC50 up to about 0.98 µM;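 also: inhibitors leave more ATP so luminescence rises with inhibition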); settings: recombinant PfCDPK1, Kinase-Glo ATP depletion luminescence
Calcium-dependent protein kinase 1 (Plasmodium falciparum (isolate 3D7)), sequence (P62344 whole entry, looked up): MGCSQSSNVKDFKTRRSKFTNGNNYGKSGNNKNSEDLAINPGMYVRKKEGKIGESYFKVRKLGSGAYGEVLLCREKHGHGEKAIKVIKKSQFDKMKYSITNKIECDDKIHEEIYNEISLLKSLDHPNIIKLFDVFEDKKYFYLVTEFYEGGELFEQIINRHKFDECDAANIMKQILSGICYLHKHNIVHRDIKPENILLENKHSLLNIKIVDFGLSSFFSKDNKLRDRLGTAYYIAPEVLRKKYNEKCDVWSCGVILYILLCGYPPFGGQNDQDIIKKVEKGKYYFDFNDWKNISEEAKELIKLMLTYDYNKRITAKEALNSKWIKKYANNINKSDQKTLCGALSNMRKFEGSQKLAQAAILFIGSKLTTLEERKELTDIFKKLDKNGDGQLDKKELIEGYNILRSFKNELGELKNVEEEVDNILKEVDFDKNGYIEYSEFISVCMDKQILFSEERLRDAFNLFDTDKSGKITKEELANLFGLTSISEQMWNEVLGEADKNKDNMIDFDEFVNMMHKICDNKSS

[6] = target: Plasmodium falciparum protein kinase 6 (PK6, PF3D7_1337100) (UniProt Q8IDW1); assay: PfPK6 kinase inhibitors, biochemical, TCAMS library (AID 1159586); settings: recombinant PfPK6, Kinase-Glo ATP depletion luminescence
Plasmodium falciparum protein kinase 6 (PK6, PF3D7_1337100), sequence (Q8IDW1 1-305): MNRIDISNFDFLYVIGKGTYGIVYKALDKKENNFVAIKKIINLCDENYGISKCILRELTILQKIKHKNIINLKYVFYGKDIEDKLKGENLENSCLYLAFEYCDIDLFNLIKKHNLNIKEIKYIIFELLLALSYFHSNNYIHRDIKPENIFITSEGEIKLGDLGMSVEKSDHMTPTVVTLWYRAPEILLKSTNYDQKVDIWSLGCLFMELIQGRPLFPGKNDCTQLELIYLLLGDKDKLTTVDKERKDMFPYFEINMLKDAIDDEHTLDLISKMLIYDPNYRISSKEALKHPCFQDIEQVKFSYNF

[7] = target: Protein kinase 7 (PK7), Plasmodium falciparum 3D7 (PF3D7_0213400) (UniProt Q7YTF7); assay: inhibition of Plasmodium PK7 catalytic activity – biochemical, TCAMS antimalarial set, Kinase-Glo luminescence (AID 1159587); settings: recombinant PfPK7, Kinase-Glo ATP depletion luminescence
Protein kinase 7 (PK7), Plasmodium falciparum 3D7 (PF3D7_0213400), sequence (Q7YTF7 1-343): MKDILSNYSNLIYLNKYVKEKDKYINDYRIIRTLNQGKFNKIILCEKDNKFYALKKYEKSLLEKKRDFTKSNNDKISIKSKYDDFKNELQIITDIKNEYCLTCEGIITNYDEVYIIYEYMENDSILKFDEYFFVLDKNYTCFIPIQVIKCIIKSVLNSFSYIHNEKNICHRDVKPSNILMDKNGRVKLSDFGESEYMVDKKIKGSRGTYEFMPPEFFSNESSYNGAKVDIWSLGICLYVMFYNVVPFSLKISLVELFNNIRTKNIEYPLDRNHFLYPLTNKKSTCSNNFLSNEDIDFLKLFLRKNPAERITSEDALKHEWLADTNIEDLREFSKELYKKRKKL

[8] = target: Calcium-dependent protein kinase 4 (Plasmodium falciparum (isolate 3D7)) (UniProt Q8IBS5); assay: PfCDPK4 kinase inhibitors, biochemical, TCAMS library (AID 1159588; cut-off not given, nearly all actives have IC50 up to about 0.91 µM); settings: recombinant PfCDPK4, Kinase-Glo ATP depletion luminescence
Calcium-dependent protein kinase 4 (Plasmodium falciparum (isolate 3D7)), sequence (Q8IBS5 whole entry, looked up): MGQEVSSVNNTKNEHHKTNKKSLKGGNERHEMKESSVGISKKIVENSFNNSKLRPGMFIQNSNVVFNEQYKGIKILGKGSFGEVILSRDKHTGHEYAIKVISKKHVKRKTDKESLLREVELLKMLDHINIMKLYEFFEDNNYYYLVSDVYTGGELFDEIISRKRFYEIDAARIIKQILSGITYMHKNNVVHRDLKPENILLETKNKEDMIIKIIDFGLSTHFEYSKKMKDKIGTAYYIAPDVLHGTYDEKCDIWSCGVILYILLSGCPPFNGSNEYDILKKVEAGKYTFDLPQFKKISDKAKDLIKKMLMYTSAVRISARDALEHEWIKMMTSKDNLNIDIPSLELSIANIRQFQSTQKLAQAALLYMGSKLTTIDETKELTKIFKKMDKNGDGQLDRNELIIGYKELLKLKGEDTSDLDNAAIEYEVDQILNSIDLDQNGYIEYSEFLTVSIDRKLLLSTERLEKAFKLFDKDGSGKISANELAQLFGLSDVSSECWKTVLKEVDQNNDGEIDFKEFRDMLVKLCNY

O=C(C=Cc1ccc(Cl)c(Cl)c1)NCCCCCN1CCC(CCNC(=O)/C=C/c2ccccc2)CC1
inactive: growth inhibition [1] 1% | inhibition [2] 25% | inhibition [3] -7% | outcome [5] | outcome [6] | outcome [7] | outcome [8]
active: growth inhibition [4] 97%

CN(Cc1c(Cl)cnn1C)S(=O)(=O)c1ccc2ccccc2c1
inactive: growth inhibition [1] 36% | inhibition [2] 7% | inhibition [3] -2% | outcome [5] | outcome [6] | outcome [7] | outcome [8]
active: growth inhibition [4] 94%

Cc1cccc2[nH]c(-c3cccc(-c4cccc(CNCc5ccc(S(C)(=O)=O)cc5)c4)c3)nc12
active: growth inhibition [1] 66% | growth inhibition [4] 100%
inactive: inhibition [2] 13% | inhibition [3] 0% | outcome [5] | outcome [6] | outcome [7] | outcome [8]

CC(C)C1=C[C@H]2C[C@]3(C4OCCO4)[C@@H]4CC[C@@H](C)[C@H]4C[C@@]2(C(=O)OCC2COCO2)[C@]13C(=O)OC(c1ccccc1)c1ccccc1 (stereo not given in full)
inactive: inhibition [2] 2% | inhibition [3] 4% | outcome [5] | outcome [6] | outcome [7] | outcome [8]
active: growth inhibition [1] 96% | growth inhibition [4] 92%

CCC(CSC1CCCCC1)N(C)CCN(C)C(CC)CSC1CCCCC1 (stereo not given)
active: growth inhibition [1] 98% | inhibition [2] 84% | growth inhibition [4] 98%
inactive: inhibition [3] -4% | outcome [5] | outcome [6] | outcome [7] | outcome [8]

O=C(c1cc(OC(F)(F)F)ccc1O)N1CCN(c2ccccc2)CC1
inactive: growth inhibition [1] 1% | inhibition [2] -10% | inhibition [3] -4% | outcome [5] | outcome [6] | outcome [7] | outcome [8]
active: growth inhibition [4] 88%

CCOC(=O)c1c(CCc2ccc(C(F)(F)F)cc2)nc2c(c1-c1ccc(C(=O)N[C@@H](C)c3ccncc3)cc1)C(=O)N1CCC[C@@H]21
inactive: inhibition [2] -3% | inhibition [3] -2% | outcome [5] | outcome [6] | outcome [7] | outcome [8]
active: growth inhibition [1] 68% | growth inhibition [4] 85%

CC(C)(C)c1ccc(CN2CCC(CNC(=O)c3cc(-c4cccc(C(F)(F)F)c4)cs3)C2)cc1 (stereo not given)
active: growth inhibition [1] 84% | inhibition [2] 80% | growth inhibition [4] 100%
inactive: inhibition [3] 1% | outcome [5] | outcome [6] | outcome [7] | outcome [8]

NC(N)=NC(=O)Nc1cc(Cl)c(Cl)c(C(F)(F)F)c1
active: growth inhibition [1] 99% | growth inhibition [4] 100%
inactive: inhibition [2] 6% | inhibition [3] -5% | outcome [5] | outcome [6] | outcome [7] | outcome [8]

Cc1c(F)cc(C(=O)NC2CC2)cc1-c1ccc2c(cnn2S(=O)(=O)c2ccc(Cl)s2)c1
inactive: inhibition [2] 24% | inhibition [3] -4% | outcome [5] | outcome [6] | outcome [7] | outcome [8]
active: growth inhibition [1] 50% | growth inhibition [4] 81%

CCN(CCS(C)(=O)=O)Cc1ccc(-c2ccc3ncnc(Nc4ccc(OCc5cccc(F)c5)c(Cl)c4)c3c2)o1
active: growth inhibition [1] 63% | growth inhibition [4] 101%
inactive: inhibition [2] 5% | inhibition [3] -7% | outcome [5] | outcome [6] | outcome [7] | outcome [8]

O=C(Nc1cccc(F)c1)N1CCC(CN2CCOC(c3ccccc3)(c3ccccc3)C2)CC1
active: growth inhibition [1] 97% | growth inhibition [4] 96%
inactive: inhibition [2] 12% | inhibition [3] 7% | outcome [5] | outcome [6] | outcome [7] | outcome [8]

Fc1ccc2nc(-c3cccc(-c4ccc(CN5CCN(c6ccncc6)CC5)cc4)c3)[nH]c2c1
active: growth inhibition [1] 67% | growth inhibition [4] 100%
inactive: inhibition [2] 39% | inhibition [3] 0% | outcome [5] | outcome [6] | outcome [7] | outcome [8]

Cc1c(Cc2ccccc2Br)cnc2nc(N)nc(N)c12
active: growth inhibition [1] 97% | inhibition [2] 67% | growth inhibition [4] 88%
inactive: inhibition [3] 0% | outcome [5] | outcome [6] | outcome [7] | outcome [8]

COc1ccc(NC(=O)NCC2CCCN(CCCCCNC(=O)/C=C/c3ccc(Cl)c(Cl)c3)C2)c(OC)c1 (stereo not given)
active: growth inhibition [4] 95%
inactive: growth inhibition [1] -2% | inhibition [2] 8% | inhibition [3] -6% | outcome [5] | outcome [6] | outcome [7] | outcome [8]

CC(C)N1CCC(N(Cc2ccc(-c3ccc(C(F)(F)F)cc3)cc2)C(=O)Cn2c(SCc3cccc(F)c3F)cc(=O)c3c2CCC3)CC1
active: growth inhibition [4] 88%
inactive: growth inhibition [1] 42% | inhibition [2] 44% | inhibition [3] -6% | outcome [5] | outcome [6] | outcome [7] | outcome [8]

O=C(Nc1ccnc(-c2cccnc2)n1)c1cc(C(F)(F)F)cc(C(F)(F)F)c1
active: growth inhibition [4] 95%
inactive: growth inhibition [1] 12% | inhibition [2] 22% | inhibition [3] -4% | outcome [5] | outcome [6] | outcome [7] | outcome [8]

COc1ccc(C2CCN(C#N)C2)cc1OC1CCCC1 (stereo not given)
inactive: inhibition [2] 9% | inhibition [3] 2% | outcome [5] | outcome [6] | outcome [7] | outcome [8]
active: growth inhibition [1] 97% | growth inhibition [4] 102%

CC(C)[C@@H](NC(=O)NC1CCC(CCN2[C@@H]3CC[C@H]2CC(OC(=O)C(CO)c2ccccc2)C3)CC1)C(O)(c1ccccc1)c1ccccc1 (stereo not given in full)
active: growth inhibition [1] 56% | growth inhibition [4] 96%
inactive: inhibition [2] 19% | inhibition [3] 2% | outcome [5] | outcome [6] | outcome [7] | outcome [8]

CC1(C)C(=O)Nc2ccccc2N1C(=O)CN1CCN(c2ccccc2O)CC1
active: growth inhibition [1] 72% | growth inhibition [4] 92%
inactive: inhibition [2] 7% | inhibition [3] 0% | outcome [5] | outcome [6] | outcome [7] | outcome [8]

Cc1ccc(NC(=O)c2cc(S(=O)(=O)NC(C)(C)C)ccc2C)nc1
inactive: inhibition [2] -1% | inhibition [3] -2% | outcome [5] | outcome [6] | outcome [7] | outcome [8]
active: growth inhibition [1] 80% | growth inhibition [4] 86%

COc1cc2nc(NCC3CCN(C(=O)c4ccc(-c5ccc(C(=O)N(C)C)cc5C)cc4)CC3)nc(N)c2cc1OC
active: growth inhibition [4] 101%
inactive: growth inhibition [1] 34% | inhibition [2] 2% | inhibition [3] 1% | outcome [5] | outcome [6] | outcome [7] | outcome [8]

Cc1cc2ncc(C(N)=O)c(Nc3ccc(N4CCOCC4)cc3)c2cc1S(C)(=O)=O
inactive: inhibition [2] -10% | inhibition [3] -5% | outcome [5] | outcome [6] | outcome [7] | outcome [8]
active: growth inhibition [1] 96% | growth inhibition [4] 100%

Cc1cccc2[nH]c(-c3cccc(-c4ccc(C(=O)NCc5nccn5C)cc4)c3)nc12
inactive: growth inhibition [1] 9% | inhibition [2] 18% | inhibition [3] 1% | outcome [5] | outcome [6] | outcome [7] | outcome [8]
active: growth inhibition [4] 100%

COC(=O)c1ccc2nc(-c3ccc(C(=O)NCc4ccc(Cl)c(Cl)c4)cc3)[nH]c2c1
inactive: growth inhibition [1] 3% | inhibition [2] 1% | inhibition [3] -2% | outcome [5] | outcome [6] | outcome [7] | outcome [8]
active: growth inhibition [4] 95%

Cc1nnc2c(NC(=O)NC3CCCC3)cc3cc(-c4ccc(CN5CCCCC5)cc4)ccc3n12
active: growth inhibition [1] 93% | inhibition [2] 100% | growth inhibition [4] 99%
inactive: inhibition [3] -3% | outcome [5] | outcome [6] | outcome [7] | outcome [8]

COc1ccc(NC(=O)[C@H](Cc2ccccc2)Nc2cc(C)nc(NCCc3ccccc3)n2)cc1
inactive: inhibition [2] 6% | inhibition [3] -1% | outcome [5] | outcome [6] | outcome [7] | outcome [8]
active: growth inhibition [1] 83% | growth inhibition [4] 98%

CCc1ccc(C2CCN(CCCCNC(=O)c3ccc(NC(=O)c4ccc(Cl)cc4)cc3)CC2)c(OC)c1
active: growth inhibition [1] 80% | growth inhibition [4] 101%
inactive: inhibition [2] 26% | inhibition [3] -6% | outcome [5] | outcome [6] | outcome [7] | outcome [8]

Cc1nnc(NC(=O)c2cn(-c3ccccc3)nc2-c2ccccc2C)o1
active: growth inhibition [1] 87% | growth inhibition [4] 93%
inactive: inhibition [2] 37% | inhibition [3] 1% | outcome [5] | outcome [6] | outcome [7] | outcome [8]

COc1ccc(OC)c(-c2ccc(=O)n(CC(=O)Nc3cccc4ccccc34)n2)c1
active: growth inhibition [1] 95% | growth inhibition [4] 101%
inactive: inhibition [2] -9% | inhibition [3] 3% | outcome [5] | outcome [6] | outcome [7] | outcome [8]

COc1ccccc1N1CCN(C(C(=O)NCc2cccc(F)c2)c2ccc(C)cc2)CC1 (stereo not given)
active: growth inhibition [1] 80% | growth inhibition [4] 94%
inactive: inhibition [2] 4% | inhibition [3] 1% | outcome [5] | outcome [6] | outcome [7] | outcome [8]

Cc1[nH]c(C)c(-c2ccc(OCCCCSc3ccncc3)cc2)c(=O)c1Br
active: growth inhibition [1] 97% | growth inhibition [4] 97%
inactive: inhibition [2] -3% | inhibition [3] -2% | outcome [5] | outcome [6] | outcome [7] | outcome [8]

O=C(Cn1c(CCc2cccc(F)c2F)nc(=O)c2ccccc21)N(Cc1ccc(-c2ccc(C(F)(F)F)cc2)cc1)C1CCN(C2=NCCS2)CC1
inactive: inhibition [3] 3% | outcome [5] | outcome [6] | outcome [7] | outcome [8]
active: growth inhibition [1] 85% | inhibition [2] 62% | growth inhibition [4] 81%

Cc1ccc(-c2ccn(Cc3ccc(OCc4ccccc4)cc3)n2)cn1 (tested in a mixture with another compound)
inactive: inhibition [2] 1% | inhibition [3] -3% | outcome [5] | outcome [6] | outcome [7] | outcome [8]
active: growth inhibition [1] 92% | growth inhibition [4] 93%

CC(C)C[C@H]1c2[nH]c3ccc(Cl)cc3c2CCN1C(=O)CCc1ccccc1
inactive: inhibition [2] -2% | inhibition [3] 6% | outcome [5] | outcome [6] | outcome [7] | outcome [8]
active: growth inhibition [1] 81% | growth inhibition [4] 95%
